According to PubChem BioAssay AID720597 (Broad Institute, 2013):
Entries with a potency or affinity are not part of this list. The source made the active and inactive calls.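 The calls were made as follows: active = fitted half-maximal dose no more than twice the top valid tested dose, for compounds that lower signal; inconclusive = fit invalid, or curve flat with activity between -70 and -30; inactive = potency past limit, curve flat within ±30, or signal increasing.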

biological target: NAD-dependent protein deacylase sirtuin-5, mitochondrial (Homo sapiens) (UniProt Q9NXA8); assay: SIRT5 deacylase inhibitors, dose response, biochemical, fluorescence imaging, cherry-pick, set 6 (AID 720597); details: Purified SirT5, succinyl-peptide-AMC/trypsin fluorescence; series mostly up to 15 µM;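 also: lower AMC signal can also come from blocking the trypsin step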
Sequence (Q9NXA8 whole entry, looked up): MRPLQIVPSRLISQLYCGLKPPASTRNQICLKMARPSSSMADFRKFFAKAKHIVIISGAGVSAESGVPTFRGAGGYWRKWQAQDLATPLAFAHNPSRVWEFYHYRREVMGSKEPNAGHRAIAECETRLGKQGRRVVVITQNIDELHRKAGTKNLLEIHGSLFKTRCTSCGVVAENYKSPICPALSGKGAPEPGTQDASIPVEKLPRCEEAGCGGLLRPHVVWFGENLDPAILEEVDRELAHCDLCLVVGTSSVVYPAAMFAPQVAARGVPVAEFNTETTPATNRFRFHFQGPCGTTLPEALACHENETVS

SMILES | outcome
C[C@@H]1CN([C@H](C)CO)C(=O)c2cc(-c3cccc(F)c3)cnc2O[C@@H]1CN(C)C | inactive
Cc1ccc(S(=O)(=O)Nc2ccc3c(c2)C(=O)N([C@H](C)CO)C[C@@H](C)[C@H](CN(C)C(=O)Nc2ccc(F)cc2)OCCCC[C@H](C)O3)cc1 | inactive
C[C@H](CO)N1C[C@H](C)[C@H](CN(C)S(=O)(=O)c2cccs2)Oc2c(NC(=O)C3CCCCC3)cccc2C1=O | inactive
C[C@@H]1CCCCO[C@H](CN(C)C(=O)Nc2ccc(C(F)(F)F)cc2)[C@H](C)CN([C@@H](C)CO)C(=O)c2cc(NS(=O)(=O)c3ccc(Cl)cc3)ccc2O1 | inactive
C[C@H](CO)N1C[C@H](C)[C@H](CN(C)Cc2ccc(-c3ccccc3)cc2)Oc2ccc(NC(=O)CCCCCC(=O)Nc3ccccc3N)cc2C1=O | inactive
O=C(NCC[C@H]1CC[C@@H](NC(=O)C2CC2)[C@@H](CO)O1)c1cc(Cl)cc(Cl)c1 | inactive
C[C@H]1CN([C@@H](C)CO)C(=O)c2ccccc2-c2ccccc2CO[C@H]1CN(C)Cc1ccccc1C(F)(F)F | inactive
C[C@@H]1CN([C@@H](C)CO)C(=O)Cc2cc(NC(=O)CCCCCC(=O)Nc3ccccc3N)ccc2O[C@@H]1CN(C)Cc1ccc(Oc2ccccc2)cc1 | inactive
COc1ccc(S(=O)(=O)Nc2ccc3c(c2)C(=O)N([C@@H](C)CO)C[C@@H](C)[C@H](CN(C)Cc2ccc(-c4ccccc4)cc2)O3)cc1 | inactive
C[C@@H]1CCCCO[C@@H](CN(C)Cc2ccc(C(F)(F)F)cc2)[C@H](C)CN([C@@H](C)CO)C(=O)c2cc(NS(=O)(=O)c3ccccc3)ccc2O1 | inactive
C[C@H]1CN([C@@H](C)CO)S(=O)(=O)c2ccc(C#CC(C)(C)O)cc2O[C@H]1CN(C)Cc1ccc(-c2ccccc2)cc1 | inactive
COc1ccc(CN(C)C[C@H]2OCCCC[C@H](C)Oc3ccc(N(C)C)cc3C(=O)N([C@H](C)CO)C[C@H]2C)cc1 | inactive
CC(C)NC(=O)Nc1ccc2c(c1)C(=O)N([C@H](C)CO)C[C@H](C)[C@@H](CN(C)Cc1ccc(Cl)c(Cl)c1)O2 | inactive
COc1ccccc1NC(=O)N[C@H]1CC[C@H](CCNC(=O)c2ccc3c(c2)OCO3)O[C@@H]1CO | inactive
Cc1noc(C)c1S(=O)(=O)Nc1ccc2c(c1)C(=O)N([C@H](C)CO)C[C@H](C)[C@@H](CN(C)Cc1ccc(C(F)(F)F)cc1)OCCCC[C@H](C)O2 | inactive
C[C@H](CO)N1C[C@H](C)[C@@H](CN(C)Cc2ccc(C(F)(F)F)cc2)Oc2ccc(NS(=O)(=O)c3ccc(F)cc3)cc2CC1=O | inactive
C[C@@H]1CN([C@H](C)CO)S(=O)(=O)c2ccc(C#Cc3ccc(F)cc3)cc2O[C@H]1CN(C)C(=O)NC1CCCCC1 | inactive
CCNC(=O)C[C@H]1CC[C@@H]2[C@H](COC[C@H](O)CN2C(=O)Nc2ccc(C(F)(F)F)cc2)O1 | inactive
